In one assay the test system is PPARa:RXRa (NR concentration 270 nM, RXRa partner concentration 90 nM). As to the kind of experiment: PBM binding z-score (relative to random genomic background probes); higher = stronger binding; sequences stand for … in GC…GCGATTGACAGCGTAGAATGAAGG
The method, boiled down:
(§1)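 Each nuclear receptor dimer, without ligand, was incubated for 1 h on custom Agilent 4×180K protein-binding microarrays. Binding was detected with antibodies against each partner (one per run), and scanned fluorescence was regression-normalized. The binding z-scores are referenced to random human genomic background probes.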
Sequence CCCACTGGGGCATAAGGTTACCATAAGCCAGCCC showed a PBM binding z-score of 2.36.
As to GCTTACGGGTCAAACGTTATAGCATGAATAGAAT, the PBM binding z-score was 5.72.
On the same count and under the same terms, in the case of TCTCGGATGACACGAAGGTCAGAGCTTTCCAGAG it was 2.24; in that of ATCTCTAGGTAAAATTTCAGTGAATCCCGAGGAT, 0.181; in that of CATACAGGGTCAGCTAGGCGAGAGTAGGGACGGC, 4.19.
The same measure, in the same setting: the same measure for GAAACGAGGGCAAGTTGATAGCAGAGTTTGATGG: 2.38; for GCATATAGGTAATACAAGGTGAAAATCCGATTGT: 1.5; for CCTAGTTGGTCAGGAGGTCAGACACCGGATATGA: 3.04.
The same measure, in the same setting: in the case of CCTTACGGCTCACGAGGTTATAGCACGACGAGCG it was 0.625; in that of CCTCGGAGGAGAACAGGAGGTCAGAGCTGCCAGA, 1.87; in that of TAGCCTTGGTCATGCGGGCCAGTATAGTGTCGGC, -0.707.
AGAATGAGTTTACCAAAGATCAGGGAAACGCTTG: the PBM binding z-score turned out to be 0.0717.
The same measure, in the same setting: in the case of ACTCGGAGGACAAAGGTCTGAGCTACGCCAGTGA it was 0.582.
As for TTACCAAGGGGAAAGGTCGTTGATGCACGCCTTG, the PBM binding z-score came to 3.79.
Same read-out and setting: in the case of CCTACTGGGCCACGAATGGTCATTGATTCAGTGA it was 0.398; in that of CGTCAAAGTTCAACTAAGGAAACGTAAAGCACGC, 5.18.
On the same count and under the same terms, in the case of TCTTGTAGATCAAGGAGGTTAAGAAAGCCTGAGT it was 1.27; in that of AATACAGGGTCACTAGGACAGAGTAGGTACGAAT, 5.77; in that of GTTCGGAGGACAAGGTCAGAGCTTTGTCCGTAGA, 2.16.
Still for that read-out and setting: in the case of TGAATGAGGTTAAAGATCAGGTAACGTGGCGTCG it was 4.75.
As to AATACAGGGTCACTAGGCCAGATTAGGTACGAAT, the PBM binding z-score is 5.92.
Sequence GCAGACAGGTGTAACGCAGGTAACTCAGGGTGGC displayed a PBM binding z-score of -0.721.
CTACCAAGGTGAACAAGGTCGCTGATTACTATTC gave a PBM binding z-score of 2.38.
Still for that read-out and setting: the same measure for CTTAGCAGGCCAGGGTCACTCAAGCATTTCGCTT: 3.33; for CCTACTGAGCCATTCAGAGGTCATTGATCATATG: 3.63; for GGAAAGAGGGCAAGTTGATAGCAGAGTTTGATGG: 2.15.
The same measure, in the same setting: the same measure for ATCTCTAGGTAACAAGTTCAGTGGAAGAGAGGAC: 1.47; for TCTCGGCGGACACGAAAGGTCAGAGCTCGACATC: 2.94; for CCTTACTGGTCACTGACAGGTTATAGCATTTGGA: 0.699.
On the same count and under the same terms, in the case of CGACCAAGGTCAGCAGGTCAGTGAAAGCGACGTG it was 4.85.
Turning to TCTTGTAGATCAACAGAGGTTAAGAAAGTGCGCT, the PBM binding z-score stood at 2.09.
On the same count and under the same terms, in the case of CCTAGTTGGTCAAGGTCACACTCGCTATAGGTAC it was 3.86; in that of CAAACTAGGTCAAGAGATCAAAGTCCGCTTCCCG, 5.17; in that of CTACTAAGGTGAACAAGGTCGTTGATTACTATTC, 3.07.
Same read-out and setting: the same measure for CGTCCAAGGTCAAGGCCAGTGAAAGAGACTCGAA: 5.55; for ATCTCTGGGTAAGACTCAGTTCAGTGAAGAACGC: 0.1.
Still for that read-out and setting: in the case of GCTAGTTGGTCAGTAAAAGGACACACACCGGTCG it was -0.104; in that of CCGACTGGGCCAAAAAGGTCATTGATGCCGATAA, 4.53; in that of TAGCCTAGGTCATTCAGGGGCCAGGATAGAAAGC, 3.69.
The sequence GCGACTGGGGCAGCAGCAGGTTACCATAACTTAA yielded a PBM binding z-score of 0.405.

The test system of a further assay is PPARg:RXRa (NR concentration 180 nM, RXRa partner concentration 90 nM). The assay is described as above. The method, boiled down: as §1
As to CCCACTGGGGCATAAGGTTACCATAAGCCAGCCC, the PBM binding z-score came out at 3.91.
Same read-out and setting: the same measure for GCTTACGGGTCAAACGTTATAGCATGAATAGAAT: 6.02.
Still for that read-out and setting: the same measure for TCTCGGATGACACGAAGGTCAGAGCTTTCCAGAG: 0.758.
Still for that read-out and setting: the same measure for ATCTCTAGGTAAAATTTCAGTGAATCCCGAGGAT: 0.177; for CATACAGGGTCAGCTAGGCGAGAGTAGGGACGGC: 2.92.
As to GAAACGAGGGCAAGTTGATAGCAGAGTTTGATGG, the PBM binding z-score was determined as 1.76.
Sequence GCATATAGGTAATACAAGGTGAAAATCCGATTGT returned a PBM binding z-score of 1.55.
Same read-out and setting: the same measure for CCTAGTTGGTCAGGAGGTCAGACACCGGATATGA: 2.05; for CCTTACGGCTCACGAGGTTATAGCACGACGAGCG: 0.887.
Still for that read-out and setting: in the case of CCTCGGAGGAGAACAGGAGGTCAGAGCTGCCAGA it was 0.262.
On the same count and under the same terms, in the case of TAGCCTTGGTCATGCGGGCCAGTATAGTGTCGGC it was -0.423; in that of AGAATGAGTTTACCAAAGATCAGGGAAACGCTTG, 0.658.
Sequence ACTCGGAGGACAAAGGTCTGAGCTACGCCAGTGA yielded a PBM binding z-score of 1.95.
The same measure, in the same setting: the same measure for TTACCAAGGGGAAAGGTCGTTGATGCACGCCTTG: 5.27.
Sequence CCTACTGGGCCACGAATGGTCATTGATTCAGTGA gave a PBM binding z-score of 1.18.
On the same count and under the same terms, the same measure for CGTCAAAGTTCAACTAAGGAAACGTAAAGCACGC: 5.11; for TCTTGTAGATCAAGGAGGTTAAGAAAGCCTGAGT: -0.429; for AATACAGGGTCACTAGGACAGAGTAGGTACGAAT: 8.06.
Take GTTCGGAGGACAAGGTCAGAGCTTTGTCCGTAGA: the PBM binding z-score came to 0.427.
The same measure, in the same setting: the same measure for TGAATGAGGTTAAAGATCAGGTAACGTGGCGTCG: 5.6.
On the same count and under the same terms, the same measure for AATACAGGGTCACTAGGCCAGATTAGGTACGAAT: 7.81.
Same read-out and setting: in the case of GCAGACAGGTGTAACGCAGGTAACTCAGGGTGGC it was 0.351.
For the sequence CTACCAAGGTGAACAAGGTCGCTGATTACTATTC, the PBM binding z-score amounted to 1.17.
CTTAGCAGGCCAGGGTCACTCAAGCATTTCGCTT registered a PBM binding z-score of 0.864.
In turn, CCTACTGAGCCATTCAGAGGTCATTGATCATATG gave a PBM binding z-score of 0.797.
With GGAAAGAGGGCAAGTTGATAGCAGAGTTTGATGG, the PBM binding z-score was 1.14.
Still for that read-out and setting: the same measure for ATCTCTAGGTAACAAGTTCAGTGGAAGAGAGGAC: 1.7.
Still for that read-out and setting: in the case of TCTCGGCGGACACGAAAGGTCAGAGCTCGACATC it was 0.571.
Still for that read-out and setting: the same measure for CCTTACTGGTCACTGACAGGTTATAGCATTTGGA: 0.266; for CGACCAAGGTCAGCAGGTCAGTGAAAGCGACGTG: 4.53.
For TCTTGTAGATCAACAGAGGTTAAGAAAGTGCGCT, the PBM binding z-score was 0.162.
Same read-out and setting: the same measure for CCTAGTTGGTCAAGGTCACACTCGCTATAGGTAC: 2.85.
Still for that read-out and setting: in the case of CAAACTAGGTCAAGAGATCAAAGTCCGCTTCCCG it was 8.04.
CTACTAAGGTGAACAAGGTCGTTGATTACTATTC had a PBM binding z-score of 1.47.
In the case of CGTCCAAGGTCAAGGCCAGTGAAAGAGACTCGAA, the PBM binding z-score was found to be 4.75.
On the same count and under the same terms, in the case of ATCTCTGGGTAAGACTCAGTTCAGTGAAGAACGC it was 0.0592.
In turn, GCTAGTTGGTCAGTAAAAGGACACACACCGGTCG registered a PBM binding z-score of 0.654.
The same measure, in the same setting: in the case of CCGACTGGGCCAAAAAGGTCATTGATGCCGATAA it was 2.35; in that of TAGCCTAGGTCATTCAGGGGCCAGGATAGAAAGC, 2.2.
In turn, GCGACTGGGGCAGCAGCAGGTTACCATAACTTAA showed a PBM binding z-score of 0.4.
